The assay addresses Peroxisome proliferator-activated receptor gamma (Homo sapiens) (UniProt P37231). Briefly: ERF_FR_NR_COA_hPPARG: Eurofins (ERF) Nuclear Receptor (NR) Functional Coactivator Assay for human Peroxisome Proliferator-activated Receptor gamma (PPARg) Agonism, conducted at France lab site. The protocol:
ERF_FR_NR_COA_hPPARG is a biochemical, single-readout assay that uses extracted gene-proteins in a cell-free assay. Measurements were taken 2 hours after chemical dosing in a 384-well plate. See PPARgamma Human NHR Functional Agonist Coactivator Assay, Cerep.ERF_FR_NR_COA_hPPARG is an assay component calculated from the ERF_FR_NR_COA_hPPARG assay. It is designed to measure FRET using a type of binding reporter as detected by fluorescence intensity of Rosiglitazone with fluorimetry technology.Data from the assay component ERF_FR_NR_COA_hPPARG was analyzed at the assay endpoint, ERF_FR_NR_COA_hPPARG, in the positive analysis fitting direction relative to DMSO as the negative control and baseline of activity. Using a type of binding reporter, gain-of-signal activity can be used to understand changes in binding as they relate to gene PPARG. To generalize the intended target to other relatable targets, this assay endpoint is annotated to the nuclear receptor intended target family, where the subfamily is non-steroidal.
Test compound and/or vehicle is incubated with the 2 nM receptors and coactivator peptide for 180 minutes at room temperature. Determination of the amount of complex formed is read spectrofluorimetrically (excitation: 337 nm, emission: 520/490 nm). Test compound-induced increase fluorescence by 50 percent or more (>/=50%) relative to 1 uM GW1929 response indicates possible PPARgamma receptor agonist activity. Test compound-induced inhibition of 5 nM GW1929-induced fluorescence response by 50 percent or more (>/=50%) indicates receptor antagonist activity.

Active and inactive are the calls of the source. How the source made its calls: active means hit-call score of the fitted dose curve at least 0.9, where 1 is the maximum; inactive means score below 0.9.

Chain of Peroxisome proliferator-activated receptor gamma (Homo sapiens) (P37231 whole entry, looked up): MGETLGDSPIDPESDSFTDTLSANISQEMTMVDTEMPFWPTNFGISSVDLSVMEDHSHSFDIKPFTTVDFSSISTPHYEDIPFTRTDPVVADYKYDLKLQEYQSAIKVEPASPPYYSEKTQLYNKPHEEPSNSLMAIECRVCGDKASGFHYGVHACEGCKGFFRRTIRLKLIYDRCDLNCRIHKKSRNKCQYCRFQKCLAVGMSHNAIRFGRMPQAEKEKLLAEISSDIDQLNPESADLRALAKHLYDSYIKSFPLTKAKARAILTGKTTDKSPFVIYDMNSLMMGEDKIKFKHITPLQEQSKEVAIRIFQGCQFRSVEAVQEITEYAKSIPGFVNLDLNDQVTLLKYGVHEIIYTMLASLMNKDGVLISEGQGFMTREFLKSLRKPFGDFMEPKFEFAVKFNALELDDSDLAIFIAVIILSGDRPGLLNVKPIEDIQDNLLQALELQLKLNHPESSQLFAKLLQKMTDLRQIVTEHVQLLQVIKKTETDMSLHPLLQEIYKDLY

For the compound `O=C(CC(=O)C(F)(F)C(F)(F)C(F)(F)F)c1cccs1`, the outcome was inactive.

Take `O=C(O)CCC(F)(F)C(F)(F)C(F)(F)F`: the compound was called inactive.

For `NC(=O)c1nc(-c2cccc(-c3cc(F)ccc3OCC(F)(F)C(F)(F)F)c2)n[nH]1`, the outcome was inactive.

Values taken from PubChem BioAssay AID2284386 (EPA ToxCast).
